Where “and” joins values, the source holds several entries; their conditions need not be identical. Equal entries are not always repeated. The source holds several records for some structures; these can differ, active in one and inactive in another. Calls of active or inactive are those of the source. The calls were made as follows: active = hit-call score of the fitted dose curve at least 0.9, where 1 is the maximum; inactive = score below 0.9.
Read-out: not listed separately
Experiment: BSK_KF3CT_SRB: Viability Assessment in the BioMAP Diversity Plus: KF3CT Assay (AID 2283069);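 also: read 24 h after compound addition; fitted for both signal gain and loss against DMSO baseline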
Details: primary human keratinocytes with fibroblasts
Summary of the method: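 Overt cytotoxicity is assessed as total protein by sulforhodamine B staining in parallel human skin co-cultures at 24 h after dosing. DMSO serves as negative control and baseline.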

Question: For `C=CC(=O)OCC(Br)CBr` (stereo not drawn), which AC50 is on record?
Answer: Its AC50 is 33.8 µM (active).

Question: For `O=C(Nc1ccccc1SSc1ccccc1NC(=O)c1ccccc1)c1ccccc1`, which outcome is on record?
Answer: The outcome was “inactive”.

Question: With `CCOc1nc(F)cc2nc(S(=O)(=O)Nc3c(Cl)cccc3C(=O)OC)nn12` as the compound, how does the outcome read?
Answer: Its outcome is “inactive”.

Question: With `N#[N+]c1ccc2c(S(=O)(=O)[O-])cccc2c1O` as the compound, how does the outcome read?
Answer: Its outcome is “inactive”.

Question: Which outcome does the source give for `COCc1c(C(C)C)nc(C(C)C)c(/C=C/[C@@H](O)C[C@@H](O)CC(=O)O)c1-c1ccc(F)cc1` here?
Answer: The outcome was “inactive”.

Question: For `CCCCC(CC)COC(=O)c1ccccc1O` (stereo not drawn), which outcome is on record?
Answer: Its outcome is “inactive”.

Question: Which outcome does the source give for `O=C1CCCN1CCO` here?
Answer: The outcome was “inactive”.

Question: Which outcome does the source give for `CC1OC1C1CCC2(C)OC2C1` (stereo not drawn) here?
Answer: Its outcome is “inactive”.

Question: For `CCO[Si](C)(OCC)OCC`, which outcome is on record?
Answer: Its outcome is “inactive”.

Question: For `C=CCOCC(O)CCl` (stereo not drawn), which outcome is on record?
Answer: Its outcome is “inactive”.

Question: With `C#CC1(O)CC[C@H]2[C@@H]3CCC4=CCCC[C@@H]4[C@H]3CC[C@@]21C` (stereo partly drawn) as the compound, how does the AC50 read?
Answer: The AC50 was 30.6 µM (active).

Question: Which AC50 does the source give for `O=C(Cl)c1cc(C(=O)Cl)cc(C(=O)Cl)c1` here?
Answer: Its AC50 is 33.2 µM (active).

Question: With `CCCCCCCCCCCCCCCC[N+](C)(C)CC` as the compound, how does the AC50 read?
Answer: Its AC50 is 5.14 µM (active).

Question: For `CN1C(=O)N(C)C(O)C1O` (stereo not drawn), which outcome is on record?
Answer: Its outcome is “inactive”.

Question: For `CCCCNc1ccc(NCCCC)c2c1C(=O)c1ccccc1C2=O`, which outcome is on record?
Answer: Its outcome is “inactive”.

Question: For `C=C[Si](OC(C)=O)(OC(C)=O)OC(C)=O`, which outcome is on record?
Answer: The outcome was “inactive”.

Question: With `Nc1ccc(N)c(Cl)c1` as the compound, how does the outcome read?
Answer: Its outcome is “inactive”.

Question: Which outcome does the source give for `O=Nc1ccc(O)cc1` here?
Answer: The outcome was “inactive”.

Question: With `C=CCOc1c(Br)cc(Br)cc1Br` as the compound, how does the AC50 read?
Answer: Its AC50 is 27.8 µM (active).

Question: For `CCCCCCCCc1ccc(Nc2ccc(CCCCCCCC)cc2)cc1`, which outcome is on record?
Answer: Its outcome is “inactive”.

Question: Which AC50 does the source give for `CCCCC/C=C\C/C=C\CCCCCCCC(=O)OC` here?
Answer: The AC50 was 31 µM (active).

Question: With `C=CC=CC=CCCCCC` as the compound, how does the outcome read?
Answer: The outcome was “inactive”.

Question: Which AC50 does the source give for `CC(C)(c1cc(Br)c(OCCO)c(Br)c1)c1cc(Br)c(OCCO)c(Br)c1` here?
Answer: Its AC50 is 9.41 µM (active).

Question: For `O=C(c1ccc(O)cc1)c1ccc(O)cc1O`, which outcome is on record?
Answer: The outcome was “inactive”.

Question: For `CCCCC(CC)COCC1CO1` (stereo not drawn), which outcome is on record?
Answer: The outcome was “inactive”.

Question: For `O=c1c2ccccc2oc2ccccc12`, which outcome is on record?
Answer: Its outcome is “inactive”.

Question: With `S=C(NC1CCCCC1)NC1CCCCC1` as the compound, how does the outcome read?
Answer: The outcome was “inactive”.

Question: Which AC50 does the source give for `CCOC(=O)c1ccccc1C(=C1C=C(Br)C(=O)C(Br)=C1)c1cc(Br)c(O)c(Br)c1` here?
Answer: Its AC50 is 3.4 µM (active).

Question: And the outcome?
Answer: Its outcome is “inactive”.

Question: Which outcome does the source give for `CO[Si](OC)(OC)c1ccccc1` here?
Answer: The outcome was “inactive”.

Question: For `CC(C)C(=O)C(C)C`, which outcome is on record?
Answer: The outcome was “inactive”.

Question: Which outcome does the source give for `COc1ccc2nc(N)sc2c1` here?
Answer: Its outcome is “inactive”.

Question: With `c1ccc2c(c1)ccc1cc3c(ccc4ccccc43)cc12` as the compound, how does the outcome read?
Answer: The outcome was “inactive”.

Question: Which outcome does the source give for `c1ccc2c(c1)ccc1ncccc12` here?
Answer: Its outcome is “inactive”.

Question: Which outcome does the source give for `C/C=C\C/C=C/CCCCCCCCOC(C)=O` here?
Answer: The outcome was “inactive”.

Question: For `c1ccc(-c2ccccn2)nc1`, which outcome is on record?
Answer: The outcome was “inactive”.

Question: For `CCO[Si](CCCN=C=O)(OCC)OCC`, which outcome is on record?
Answer: The outcome was “inactive”.

Read-out: Interleukin-1 alpha (IL1a), IL1A (gene 3552)
Experiment: BSK_KF3CT_IL1a: BioMAP Diversity Plus: KF3CT Assay for Interleukin-1 alpha (IL1a) Biomarker Activity (AID 2283070)
Details: primary human keratinocytes with fibroblasts; actives raise or lower the signal
Summary of the method: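 Readout is IL-1a level by ELISA, compared bidirectionally with DMSO as baseline. Cells: human keratinocytes co-cultured with foreskin fibroblasts, harvested 24 h post-dose.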

Question: Which AC50 does the source give for `C=CC(=O)OCC(Br)CBr` (stereo not drawn) here?
Answer: Its AC50 is 32.2 µM (active).

Question: With `O=C(Nc1ccccc1SSc1ccccc1NC(=O)c1ccccc1)c1ccccc1` as the compound, how does the outcome read?
Answer: Its outcome is “inactive”.

Question: For `CCOc1nc(F)cc2nc(S(=O)(=O)Nc3c(Cl)cccc3C(=O)OC)nn12`, which outcome is on record?
Answer: The outcome was “inactive”.

Question: Which outcome does the source give for `N#[N+]c1ccc2c(S(=O)(=O)[O-])cccc2c1O` here?
Answer: Its outcome is “inactive”.

Question: With `COCc1c(C(C)C)nc(C(C)C)c(/C=C/[C@@H](O)C[C@@H](O)CC(=O)O)c1-c1ccc(F)cc1` as the compound, how does the outcome read?
Answer: Its outcome is “inactive”.

Question: For `CCCCC(CC)COC(=O)c1ccccc1O` (stereo not drawn), which outcome is on record?
Answer: The outcome was “inactive”.

Question: Which outcome does the source give for `O=C1CCCN1CCO` here?
Answer: Its outcome is “inactive”.

Question: With `CC1OC1C1CCC2(C)OC2C1` (stereo not drawn) as the compound, how does the outcome read?
Answer: The outcome was “inactive”.

Question: For `CCO[Si](C)(OCC)OCC`, which outcome is on record?
Answer: Its outcome is “inactive”.

Question: With `C=CCOCC(O)CCl` (stereo not drawn) as the compound, how does the outcome read?
Answer: The outcome was “inactive”.

Question: Which AC50 does the source give for `C#CC1(O)CC[C@H]2[C@@H]3CCC4=CCCC[C@@H]4[C@H]3CC[C@@]21C` (stereo partly drawn) here?
Answer: The AC50 was 31.7 µM (active).

Question: For `O=C(Cl)c1cc(C(=O)Cl)cc(C(=O)Cl)c1`, which AC50 is on record?
Answer: Its AC50 is 33.8 µM (active).

Question: With `CCCCCCCCCCCCCCCC[N+](C)(C)CC` as the compound, how does the AC50 read?
Answer: The AC50 was 3.23 µM (active).

Question: For `CN1C(=O)N(C)C(O)C1O` (stereo not drawn), which outcome is on record?
Answer: The outcome was “inactive”.

Question: For `CCCCNc1ccc(NCCCC)c2c1C(=O)c1ccccc1C2=O`, which outcome is on record?
Answer: The outcome was “inactive”.

Question: For `C=C[Si](OC(C)=O)(OC(C)=O)OC(C)=O`, which outcome is on record?
Answer: Its outcome is “inactive”.

Question: With `Nc1ccc(N)c(Cl)c1` as the compound, how does the AC50 read?
Answer: The AC50 was 8.84 µM (active) and 11.4 µM (active).

Question: For `O=Nc1ccc(O)cc1`, which outcome is on record?
Answer: Its outcome is “inactive”.

Question: Which AC50 does the source give for `C=CCOc1c(Br)cc(Br)cc1Br` here?
Answer: The AC50 was 20 µM (active).

Question: Which outcome does the source give for `CCCCCCCCc1ccc(Nc2ccc(CCCCCCCC)cc2)cc1` here?
Answer: The outcome was “inactive”.

Question: With `CCCCC/C=C\C/C=C\CCCCCCCC(=O)OC` as the compound, how does the AC50 read?
Answer: Its AC50 is 26.9 µM (active).

Question: Which outcome does the source give for `C=CC=CC=CCCCCC` here?
Answer: The outcome was “inactive”.

Question: With `CC(C)(c1cc(Br)c(OCCO)c(Br)c1)c1cc(Br)c(OCCO)c(Br)c1` as the compound, how does the AC50 read?
Answer: The AC50 was 12.1 µM (active).

Question: With `O=C(c1ccc(O)cc1)c1ccc(O)cc1O` as the compound, how does the outcome read?
Answer: Its outcome is “inactive”.

Question: With `CCCCC(CC)COCC1CO1` (stereo not drawn) as the compound, how does the outcome read?
Answer: The outcome was “inactive”.

Question: Which outcome does the source give for `O=c1c2ccccc2oc2ccccc12` here?
Answer: Its outcome is “inactive”.

Question: Which outcome does the source give for `S=C(NC1CCCCC1)NC1CCCCC1` here?
Answer: The outcome was “inactive”.

Question: With `CCOC(=O)c1ccccc1C(=C1C=C(Br)C(=O)C(Br)=C1)c1cc(Br)c(O)c(Br)c1` as the compound, how does the AC50 read?
Answer: Its AC50 is 3.49 µM (active) and 3.47 µM (active).

Question: With `CO[Si](OC)(OC)c1ccccc1` as the compound, how does the outcome read?
Answer: Its outcome is “inactive”.

Question: With `CC(C)C(=O)C(C)C` as the compound, how does the outcome read?
Answer: Its outcome is “inactive”.

Question: Which outcome does the source give for `COc1ccc2nc(N)sc2c1` here?
Answer: The outcome was “inactive”.

Question: Which outcome does the source give for `c1ccc2c(c1)ccc1cc3c(ccc4ccccc43)cc12` here?
Answer: Its outcome is “inactive”.

Question: For `c1ccc2c(c1)ccc1ncccc12`, which AC50 is on record?
Answer: The AC50 was 8.26 µM (active).

Question: Which AC50 does the source give for `C/C=C\C/C=C/CCCCCCCCOC(C)=O` here?
Answer: The AC50 was 26.3 µM (active).

Question: For `c1ccc(-c2ccccn2)nc1`, which outcome is on record?
Answer: The outcome was “inactive”.

Question: With `CCO[Si](CCCN=C=O)(OCC)OCC` as the compound, how does the outcome read?
Answer: The outcome was “inactive”.

Source: PubChem BioAssay (EPA / NIEHS)
